# Source: PubChem BioAssay (EPA / NIEHS)
# Inconclusive results are not listed. Where a structure was tested more than once in an assay, its records may differ in their call. Active and inactive are the calls of the source. Rule for the calls, unless noted: active = hit-call score of the fitted dose curve at least 0.9, where 1 is the maximum; inconclusive = response in the unintended direction; inactive = score below 0.9.
# Experiments:
# [1] = target: human Peroxisome Proliferator-activated Receptor alpha (PPARa), PPARA (gene 5465) (UniProt Q07869); test: ATG_PPARa_TRANS: Attagene TRANS-FACTORIAL HepG2 Assay for human Peroxisome Proliferator-activated Receptor alpha (PPARa) (AID 2283001);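 for AC50: potency for gain of reporter signal over DMSO so agonist or activator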
# In short: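 HepG2 cells transiently transfected with multiplexed GAL4-UAS reporter units and chimeric NR-Gal4 constructs were dosed for 24 h. Reporter mRNA was measured by RT-PCR with fluorescent labelling and capillary electrophoresis; gain of signal fitted against DMSO.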
# [2] = target: human Peroxisome Proliferator-activated Receptor delta (PPARd), PPARD (gene 5467) (UniProt Q03181); test: ATG_PPARd_TRANS: Attagene TRANS-FACTORIAL HepG2 Assay for human Peroxisome Proliferator-activated Receptor delta (PPARd) (AID 2283002)
# In short: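 Measured quantity: GAL4-UAS reporter transcript induction in HepG2 after 24 h chemical dosing, with NR-Gal4 chimeras supplied by transient transfection. Detection by RT-PCR and capillary electrophoresis; upward fit against DMSO.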
# [3] = target: Nuclear receptor subfamily 1 group I member 2 (Homo sapiens) (UniProt O75469); test: ATG_PXR_TRANS: Attagene TRANS-FACTORIAL HepG2 Assay for human Pregnane X Receptor (PXR) (AID 2283008)
# In short: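 Read-out is fluorescence of labelled reporter cDNA fragments separated by capillary electrophoresis after RT-PCR and HpaI digestion. Source: HepG2 cells carrying PXR-GAL4/UAS reporter constructs, treated 24 h; activity fitted upward relative to DMSO.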
# [4] = target: human Thyroid Receptor alpha (THRa1), THRA (gene 7067) (UniProt P10827); test: ATG_THRa1_TRANS: Attagene TRANS-FACTORIAL HepG2 Assay for human Thyroid Receptor alpha (THRa1) (AID 2283014)
# In short: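 HepG2 cells transiently transfected with multiplexed GAL4-UAS reporter units for exogenous chimeric THRa1-Gal4; reporter mRNA measured 24 h after dosing by RT-PCR, 6-FAM labelling, HpaI digestion and capillary electrophoresis. Gain-of-signal fitted versus DMSO baseline.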
# [5] = read-out: Intercellular Adhesion Molecule 1 (ICAM1), ICAM1 (gene 3383); test: BSK_3C_ICAM1: BioMAP Diversity Plus: 3C Assay for Intercellular Adhesion Molecule 1 (ICAM1) Biomarker Activity (AID 2283003; active = hit-call score of the fitted dose curve at least 0.9, where 1 is the maximum; inactive = score below 0.9); conditions: primary human endothelial cells (HUVEC); actives raise or lower the signal
# In short: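 Primary human umbilical vein endothelial cells in the BioMAP 3C system were exposed to chemicals for 24 h, then ICAM-1 was quantified by ELISA. Activity was fitted bidirectionally against the DMSO negative control baseline.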
# [6] = BSK_3C_Proliferation: Cell Proliferation Assessment in the BioMAP Diversity Plus: 3C Assay (AID 2283006; active = hit-call score of the fitted dose curve at least 0.9, where 1 is the maximum; inactive = score below 0.9;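 for AC50: potency may reflect either rise or fall in cell number versus DMSO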); conditions: primary human endothelial cells (HUVEC)
# In short: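 Human umbilical vein endothelial cells were grown sub-confluent and exposed to chemical for 48 h, then fixed with 10% TCA and stained with 0.1% sulforhodamine B; absorbance at 560 nm gave relative cell number, fitted bidirectionally against DMSO baseline.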
# [7] = target: Retinoic acid receptor RXR-alpha (Homo sapiens) (UniProt P19793); test: ATG_RXRa_TRANS: Attagene TRANS-FACTORIAL HepG2 Assay for human Retinoid X Receptor alpha (RXRa) (AID 2283012)
# In short: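 HepG2 cells transiently transfected with multiplexed GAL4-UAS reporter units and chimeric NR-GAL4 fusions, dosed 24 h. Reporter mRNA measured by RT-PCR, FAM labelling, HpaI digestion and capillary electrophoresis; gain-of-signal fitted relative to DMSO baseline.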
# [8] = read-out: E-selectin (Homo sapiens) (UniProt P16581); test: BSK_3C_Eselectin: BioMAP Diversity Plus: 3C Assay for Eselectin Biomarker Activity (AID 2283015; active = hit-call score of the fitted dose curve at least 0.9, where 1 is the maximum; inactive = score below 0.9;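 note: cell surface E-selectin protein quantified by ELISA 24 h after dosing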); conditions: primary human endothelial cells (HUVEC); actives raise or lower the signal
# In short: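 Primary human umbilical vein endothelial cells (3C system) were dosed with chemical and cell-surface E-selectin measured by ELISA 24 h later. Bidirectional curve fitting used DMSO as negative control and baseline.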
# [9] = read-out: Interleukin-1 alpha (IL1a), IL1A (gene 3552); test: BSK_BE3C_IL1a: BioMAP Diversity Plus: BE3C Assay for Interleukin-1 alpha (IL1a) Biomarker Activity (AID 2283016; active = hit-call score of the fitted dose curve at least 0.9, where 1 is the maximum; inactive = score below 0.9); conditions: primary human bronchial epithelial cells; actives raise or lower the signal
# In short: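 Human primary bronchial epithelial cells (BE3C system) were dosed with compound and IL-1a measured by ELISA 24 h later. Activity was fitted bidirectionally against DMSO baseline; cytotoxicity was tracked in parallel cultures by SRB total-protein staining.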
# [10] = read-out: Monocyte Chemoattractant Protein-1 (MCP1), CCL2 (gene 6347); test: BSK_3C_MCP1: BioMAP Diversity Plus: 3C Assay for Monocyte Chemoattractant Protein-1 (MCP1) Biomarker Activity (AID 2283017; active = hit-call score of the fitted dose curve at least 0.9, where 1 is the maximum; inactive = score below 0.9); conditions: primary human endothelial cells (HUVEC); actives raise or lower the signal
# In short: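 Primary human umbilical vein endothelial cells (3C system) were exposed to test chemical for 24 h, after which MCP-1 was quantified by ELISA. Activity was fitted bidirectionally against DMSO as negative control and baseline.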
# [11] = read-out: Monocyte Chemoattractant Protein-1 (MCP1), CCL2 (gene 6347); test: BSK_4H_MCP1: BioMAP Diversity Plus: 4H Assay for Monocyte Chemoattractant Protein-1 (MCP1) Biomarker Activity (AID 2283018; active = hit-call score of the fitted dose curve at least 0.9, where 1 is the maximum; inactive = score below 0.9); conditions: primary human endothelial cells (HUVEC); actives raise or lower the signal
# In short: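 Human umbilical vein endothelial cells (4H system) dosed with chemical; MCP-1 measured by ELISA 24 h after dosing. Bidirectional curve fitting against DMSO negative control as baseline; parallel SRB total-protein staining tracks overt cytotoxicity.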
# [12] = read-out: Human Leukocyte Antigen - DR isotype (HLADR), HLA-DRA (gene 3122); test: BSK_3C_HLADR: BioMAP Diversity Plus: 3C Assay for Human Leukocyte Antigen - DR isotype (HLADR) Biomarker Activity (AID 2283019; active = hit-call score of the fitted dose curve at least 0.9, where 1 is the maximum; inactive = score below 0.9;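 for outcome: ELISA of cell-surface HLA-DR on HUVEC 24 h after dosing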); conditions: primary human endothelial cells (HUVEC); actives raise or lower the signal
# In short: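 Primary human umbilical vein endothelial cells (3C system) were dosed with compound and cell-surface HLA-DR was quantified by ELISA at 24 h. Activity was fitted bidirectionally against DMSO as negative control and baseline.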
# [13] = read-out: Interleukin-8 (IL8), CXCL8 (gene 3576); test: BSK_3C_IL8: BioMAP Diversity Plus: 3C Assay for Interleukin-8 (IL8) Biomarker Activity (AID 2283020; active = hit-call score of the fitted dose curve at least 0.9, where 1 is the maximum; inactive = score below 0.9); conditions: primary human endothelial cells (HUVEC); actives raise or lower the signal
# In short: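 Primary human umbilical vein endothelial cells (3C system) were exposed to test chemical for 24 h, then IL-8 was quantified by ELISA. Responses were fitted bidirectionally against DMSO vehicle as baseline.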
# [14] = target: human Retinoid X Receptor beta (RXRb), RXRB (gene 6257) (UniProt P28702); test: ATG_RXRb_TRANS: Attagene TRANS-FACTORIAL HepG2 Assay for human Retinoid X Receptor beta (RXRb) (AID 2283013)
# In short: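 HepG2 cells transiently transfected with multiplexed reporter units driven by GAL4-UAS and exogenous chimeric NR-Gal4 proteins; treated 24 h. Reporter mRNA measured by RT-PCR, 6-FAM labelling and capillary electrophoresis; gain-of-signal fitted versus DMSO baseline.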
# [15] = target: human RAR-related Orphan Receptor gamma (RORg), RORC (gene 6097) (UniProt P51449); test: ATG_RORg_TRANS: Attagene TRANS-FACTORIAL HepG2 Assay for human RAR-related Orphan Receptor gamma (RORg) (AID 2283011)
# In short: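 Readout: reporter transcript induction (RT-PCR, fluorescent primer extension, capillary electrophoresis) after 24 h compound exposure of transiently transfected HepG2 cells carrying a RORg-Gal4 chimera and GAL4-UAS reporters; DMSO served as baseline, with increasing signal fitted.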
# [16] = target: human RAR-related Orphan Receptor beta (RORb), RORB (gene 6096) (UniProt Q92753); test: ATG_RORb_TRANS: Attagene TRANS-FACTORIAL HepG2 Assay for human RAR-related Orphan Receptor beta (RORb) (AID 2283010)
# In short: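 HepG2 cells were transiently transfected with multiplexed GAL4-UAS reporter units expressing chimeric nuclear receptor–GAL4 proteins, then dosed for 24 h. Reporter mRNA was quantified by RT-PCR with fluorescent labelling and capillary electrophoresis; gain of signal was fitted relative to DMSO.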
# [17] = target: Peroxisome proliferator-activated receptor gamma (Homo sapiens) (UniProt P37231); test: ATG_PPARg_TRANS: Attagene TRANS-FACTORIAL HepG2 Assay for human Peroxisome Proliferator-activated Receptor-gamma (PPARg) (AID 2283007)
# In short: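 Human hepatoma HepG2, transient MRTU transfection, 24 h treatment. mRNA reporter signal by RT-PCR plus capillary electrophoresis, fluorescence detection; fitted for increase over DMSO negative control.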
# Sequence of Nuclear receptor subfamily 1 group I member 2 (Homo sapiens) (O75469 whole entry, looked up, the tested form may be a part): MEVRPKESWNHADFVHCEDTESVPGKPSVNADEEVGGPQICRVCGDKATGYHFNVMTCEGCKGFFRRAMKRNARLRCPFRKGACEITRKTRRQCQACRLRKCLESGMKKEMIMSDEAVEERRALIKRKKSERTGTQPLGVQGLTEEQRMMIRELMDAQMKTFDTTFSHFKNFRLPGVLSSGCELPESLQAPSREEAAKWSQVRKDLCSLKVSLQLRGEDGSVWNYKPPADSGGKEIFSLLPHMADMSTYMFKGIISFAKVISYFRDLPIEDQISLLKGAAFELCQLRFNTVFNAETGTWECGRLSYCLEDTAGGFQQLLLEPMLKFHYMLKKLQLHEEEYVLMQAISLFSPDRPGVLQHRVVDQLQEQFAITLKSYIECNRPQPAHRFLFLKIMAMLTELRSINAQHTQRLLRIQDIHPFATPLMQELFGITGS
# Sequence of Retinoic acid receptor RXR-alpha (Homo sapiens) (P19793 whole entry, looked up, the tested form may be a part): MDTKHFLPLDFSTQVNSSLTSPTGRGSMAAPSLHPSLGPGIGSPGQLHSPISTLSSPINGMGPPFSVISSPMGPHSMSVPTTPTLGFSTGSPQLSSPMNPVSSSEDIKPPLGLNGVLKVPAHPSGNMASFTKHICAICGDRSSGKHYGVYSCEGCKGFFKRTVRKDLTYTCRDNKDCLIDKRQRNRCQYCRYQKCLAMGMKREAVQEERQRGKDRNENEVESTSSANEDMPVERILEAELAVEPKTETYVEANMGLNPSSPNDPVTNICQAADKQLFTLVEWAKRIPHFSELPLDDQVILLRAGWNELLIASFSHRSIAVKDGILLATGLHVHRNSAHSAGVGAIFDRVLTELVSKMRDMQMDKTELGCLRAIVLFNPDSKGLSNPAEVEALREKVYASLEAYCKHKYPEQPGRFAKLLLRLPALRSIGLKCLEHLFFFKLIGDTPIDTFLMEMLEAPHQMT
# Sequence of human Retinoid X Receptor beta (RXRb), RXRB (gene 6257) (P28702 whole entry, looked up, the tested form may be a part): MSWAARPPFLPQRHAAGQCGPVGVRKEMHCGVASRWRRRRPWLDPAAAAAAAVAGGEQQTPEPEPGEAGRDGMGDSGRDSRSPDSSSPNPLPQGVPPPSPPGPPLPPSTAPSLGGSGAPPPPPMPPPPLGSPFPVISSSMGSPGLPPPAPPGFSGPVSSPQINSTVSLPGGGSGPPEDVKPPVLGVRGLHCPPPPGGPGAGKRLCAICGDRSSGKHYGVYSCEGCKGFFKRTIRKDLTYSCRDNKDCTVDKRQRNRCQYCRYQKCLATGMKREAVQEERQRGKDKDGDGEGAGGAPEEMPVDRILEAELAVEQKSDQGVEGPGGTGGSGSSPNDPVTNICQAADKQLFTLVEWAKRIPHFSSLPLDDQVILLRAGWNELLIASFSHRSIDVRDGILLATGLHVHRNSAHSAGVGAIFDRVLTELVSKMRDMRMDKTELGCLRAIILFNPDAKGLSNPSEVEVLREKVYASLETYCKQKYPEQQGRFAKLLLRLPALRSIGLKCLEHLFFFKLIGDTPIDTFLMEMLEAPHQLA
# Sequence of human RAR-related Orphan Receptor gamma (RORg), RORC (gene 6097) (P51449 whole entry, looked up, the tested form may be a part): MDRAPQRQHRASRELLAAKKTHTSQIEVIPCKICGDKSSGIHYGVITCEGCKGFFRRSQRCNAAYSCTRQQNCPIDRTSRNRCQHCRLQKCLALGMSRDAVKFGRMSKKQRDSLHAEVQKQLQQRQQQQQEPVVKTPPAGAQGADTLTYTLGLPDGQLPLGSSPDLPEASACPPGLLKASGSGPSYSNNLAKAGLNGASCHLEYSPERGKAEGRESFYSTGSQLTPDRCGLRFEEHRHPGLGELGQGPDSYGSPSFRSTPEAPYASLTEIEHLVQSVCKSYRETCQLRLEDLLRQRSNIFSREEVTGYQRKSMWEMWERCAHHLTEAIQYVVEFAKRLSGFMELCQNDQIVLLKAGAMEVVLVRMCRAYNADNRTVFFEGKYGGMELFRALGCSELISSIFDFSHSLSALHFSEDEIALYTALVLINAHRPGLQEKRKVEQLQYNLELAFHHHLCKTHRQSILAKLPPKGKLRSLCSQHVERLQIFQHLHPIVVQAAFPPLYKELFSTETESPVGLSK
# Sequence of human Peroxisome Proliferator-activated Receptor delta (PPARd), PPARD (gene 5467) (Q03181 whole entry, looked up, the tested form may be a part): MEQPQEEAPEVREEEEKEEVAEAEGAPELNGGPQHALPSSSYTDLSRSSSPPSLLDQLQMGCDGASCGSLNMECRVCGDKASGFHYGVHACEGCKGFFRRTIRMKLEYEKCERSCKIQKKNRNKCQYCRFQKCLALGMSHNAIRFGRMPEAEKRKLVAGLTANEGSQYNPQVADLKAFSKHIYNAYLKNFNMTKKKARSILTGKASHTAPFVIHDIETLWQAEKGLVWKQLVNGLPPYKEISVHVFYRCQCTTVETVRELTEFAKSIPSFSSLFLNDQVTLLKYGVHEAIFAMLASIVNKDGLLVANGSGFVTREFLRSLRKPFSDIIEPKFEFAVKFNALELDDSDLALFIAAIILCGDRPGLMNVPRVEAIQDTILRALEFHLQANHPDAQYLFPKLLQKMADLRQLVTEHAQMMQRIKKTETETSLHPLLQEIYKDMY
# Sequence of E-selectin (Homo sapiens) (P16581 whole entry, looked up): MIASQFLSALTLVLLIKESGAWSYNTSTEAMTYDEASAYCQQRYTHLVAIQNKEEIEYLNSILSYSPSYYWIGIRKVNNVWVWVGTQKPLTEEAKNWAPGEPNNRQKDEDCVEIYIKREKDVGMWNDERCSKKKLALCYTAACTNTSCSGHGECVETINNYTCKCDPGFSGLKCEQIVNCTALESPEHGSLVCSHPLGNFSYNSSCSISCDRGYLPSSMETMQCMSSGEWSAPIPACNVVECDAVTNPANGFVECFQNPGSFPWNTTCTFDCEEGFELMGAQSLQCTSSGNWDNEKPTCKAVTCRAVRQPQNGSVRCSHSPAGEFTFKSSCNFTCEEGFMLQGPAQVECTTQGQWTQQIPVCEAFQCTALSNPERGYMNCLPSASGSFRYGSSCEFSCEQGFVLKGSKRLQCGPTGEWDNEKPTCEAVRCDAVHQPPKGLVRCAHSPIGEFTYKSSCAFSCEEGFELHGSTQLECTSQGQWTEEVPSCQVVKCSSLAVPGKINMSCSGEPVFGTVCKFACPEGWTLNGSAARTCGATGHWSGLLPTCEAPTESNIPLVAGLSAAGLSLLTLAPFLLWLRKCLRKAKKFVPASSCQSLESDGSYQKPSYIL
# Sequence of human Peroxisome Proliferator-activated Receptor alpha (PPARa), PPARA (gene 5465) (Q07869 whole entry, looked up, the tested form may be a part): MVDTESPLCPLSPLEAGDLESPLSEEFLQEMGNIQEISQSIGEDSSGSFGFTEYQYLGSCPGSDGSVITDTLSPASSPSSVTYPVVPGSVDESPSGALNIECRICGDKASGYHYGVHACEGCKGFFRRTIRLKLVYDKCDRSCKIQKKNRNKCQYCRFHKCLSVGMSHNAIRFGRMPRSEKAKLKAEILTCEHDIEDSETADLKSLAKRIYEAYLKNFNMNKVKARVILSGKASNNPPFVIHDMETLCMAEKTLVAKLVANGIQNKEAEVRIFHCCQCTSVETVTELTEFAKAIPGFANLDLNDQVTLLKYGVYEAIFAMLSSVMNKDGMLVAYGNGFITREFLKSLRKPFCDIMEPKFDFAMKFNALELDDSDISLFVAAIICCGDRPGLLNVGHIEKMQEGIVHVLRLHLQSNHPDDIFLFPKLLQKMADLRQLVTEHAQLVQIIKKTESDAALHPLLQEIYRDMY
# Sequence of human RAR-related Orphan Receptor beta (RORb), RORB (gene 6096) (Q92753 whole entry, looked up, the tested form may be a part): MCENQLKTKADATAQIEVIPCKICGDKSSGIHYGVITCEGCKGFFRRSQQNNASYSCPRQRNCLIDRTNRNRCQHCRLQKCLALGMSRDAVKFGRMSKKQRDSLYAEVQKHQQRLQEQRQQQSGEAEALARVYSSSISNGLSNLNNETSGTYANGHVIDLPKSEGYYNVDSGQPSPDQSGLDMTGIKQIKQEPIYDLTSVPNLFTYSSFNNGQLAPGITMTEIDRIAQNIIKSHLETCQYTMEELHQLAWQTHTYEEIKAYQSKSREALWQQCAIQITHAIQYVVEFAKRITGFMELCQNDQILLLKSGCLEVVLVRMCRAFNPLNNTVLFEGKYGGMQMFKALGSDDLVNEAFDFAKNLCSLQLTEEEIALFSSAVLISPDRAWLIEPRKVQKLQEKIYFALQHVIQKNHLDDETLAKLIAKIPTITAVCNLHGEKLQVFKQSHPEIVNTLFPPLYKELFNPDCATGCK
# Sequence of human Thyroid Receptor alpha (THRa1), THRA (gene 7067) (P10827 whole entry, looked up, the tested form may be a part): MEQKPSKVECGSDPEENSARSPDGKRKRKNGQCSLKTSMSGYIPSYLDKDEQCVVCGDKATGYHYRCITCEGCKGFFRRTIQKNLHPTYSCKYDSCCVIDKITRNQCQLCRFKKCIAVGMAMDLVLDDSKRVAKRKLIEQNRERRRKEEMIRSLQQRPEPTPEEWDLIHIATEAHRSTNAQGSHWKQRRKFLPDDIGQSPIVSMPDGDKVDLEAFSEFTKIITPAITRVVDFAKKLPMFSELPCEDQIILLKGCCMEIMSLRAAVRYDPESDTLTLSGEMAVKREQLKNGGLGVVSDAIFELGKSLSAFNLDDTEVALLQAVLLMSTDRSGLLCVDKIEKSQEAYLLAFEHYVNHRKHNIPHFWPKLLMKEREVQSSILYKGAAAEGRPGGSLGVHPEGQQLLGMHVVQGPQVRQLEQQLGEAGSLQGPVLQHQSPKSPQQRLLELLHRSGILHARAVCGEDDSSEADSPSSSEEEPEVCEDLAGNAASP
# Sequence of Peroxisome proliferator-activated receptor gamma (Homo sapiens) (P37231 whole entry, looked up): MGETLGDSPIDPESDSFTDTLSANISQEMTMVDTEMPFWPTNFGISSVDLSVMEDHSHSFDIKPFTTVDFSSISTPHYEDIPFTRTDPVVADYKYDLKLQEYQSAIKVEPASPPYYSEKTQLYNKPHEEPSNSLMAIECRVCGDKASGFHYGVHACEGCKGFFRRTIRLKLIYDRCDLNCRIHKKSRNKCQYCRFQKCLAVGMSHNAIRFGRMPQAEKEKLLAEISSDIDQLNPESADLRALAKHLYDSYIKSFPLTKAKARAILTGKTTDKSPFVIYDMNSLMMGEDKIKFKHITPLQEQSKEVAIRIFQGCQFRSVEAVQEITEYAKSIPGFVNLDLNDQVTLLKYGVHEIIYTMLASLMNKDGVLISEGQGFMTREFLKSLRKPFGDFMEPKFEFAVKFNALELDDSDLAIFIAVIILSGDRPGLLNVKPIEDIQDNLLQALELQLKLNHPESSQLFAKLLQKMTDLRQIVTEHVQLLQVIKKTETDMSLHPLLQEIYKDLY
smiles,measurement,setting,value
CCCCCCCCCCC(CO)CCCCCCCC (stereo not drawn),outcome,[1],inactive
same,outcome,[2],inactive
same,outcome,[3],inactive
same,outcome,[4],inactive
OC[C@H]1O[C@H](O[C@]2(CCl)O[C@H](CCl)[C@@H](O)[C@@H]2O)[C@H](O)[C@@H](O)[C@H]1Cl,outcome,[1],inactive
same,outcome,[5],inactive
same,outcome,[6],inactive
same,outcome,[3],inactive
same,outcome,[7],inactive
same,outcome,[4],inactive
same,outcome,[8],inactive
same,outcome,[9],inactive
same,outcome,[10],inactive
same,outcome,[11],inactive
same,outcome,[12],inactive
same,outcome,[13],inactive
CCCCCCCCCC=O,AC50,[1],29.6 µM (active)
same,outcome,[5],inactive
same,outcome,[6],inactive
same,AC50,[14],59 µM (active)
same,outcome,[8],inactive
same,outcome,[9],inactive
same,outcome,[10],inactive
same,outcome,[11],inactive
same,AC50,[12],32.3 µM (active)
same,outcome,[13],inactive
O=c1[nH]nnc2ccccc12,outcome,[1],inactive
same,outcome,[2],inactive
same,outcome,[3],inactive
same,outcome,[7],inactive
same,outcome,[4],inactive
CCN(CC)c1ccc(C(=C2C=CC(=[N+](CC)CC)C=C2)c2ccc(S(=O)(=O)O)cc2S(=O)(=O)[O-])cc1,outcome,[1],inactive
same,outcome,[2],inactive
same,outcome,[15],inactive
same,outcome,[7],inactive
same,AC50,[14],100 µM (active)
same,outcome,[4],inactive
COCCOCCOCCOCCOCCO,outcome,[1],inactive
same,outcome,[2],inactive
same,outcome,[16],inactive
same,outcome,[15],inactive
Clc1sc(Cl)c(Cl)c1Cl,outcome,[1],inactive
same,outcome,[2],inactive
same,outcome,[3],inactive
same,outcome,[14],inactive
CCC(O)CO (stereo not drawn),outcome,[1],inactive
same,outcome,[2],inactive
same,outcome,[3],inactive
same,outcome,[7],inactive
same,outcome,[14],inactive
same,outcome,[4],inactive
C=COCCOCCOCCOC=C,outcome,[1],inactive
same,outcome,[2],inactive
same,outcome,[3],inactive
same,outcome,[7],inactive
same,outcome,[4],inactive
CCO[Si](CCCS)(OCC)OCC,outcome,[1],inactive
same,outcome,[2],inactive
same,outcome,[16],inactive
same,outcome,[15],inactive
same,outcome,[7],inactive
same,outcome,[4],inactive
O=C(O)c1cn(C2CC2)c2cc(N3CCNCC3)c(F)cc2c1=O,outcome,[1],inactive
same,outcome,[5],inactive
same,outcome,[6],inactive
same,outcome,[3],inactive
same,outcome,[7],inactive
same,outcome,[14],inactive
same,outcome,[8],inactive
same,outcome,[9],inactive
same,outcome,[10],inactive
same,outcome,[11],inactive
same,outcome,[12],inactive
same,outcome,[13],inactive
O=C(O)COCCN1CCN(C(c2ccccc2)c2ccc(Cl)cc2)CC1 (stereo not drawn),outcome,[1],inactive
same,outcome,[2],inactive
same,outcome,[3],inactive
same,outcome,[4],inactive
C=CCOC(=O)CCC1CCCCC1,outcome,[1],inactive
same,outcome,[5],inactive
same,AC50,[6],31.6 µM (active)
same,outcome,[6],inactive
same,outcome,[4],inactive
same,outcome,[8],inactive
same,outcome,[9],inactive
same,outcome,[10],inactive
same,outcome,[11],inactive
same,outcome,[12],inactive
same,outcome,[13],inactive
COC(=O)Cc1cccc2ccccc12,outcome,[1],inactive
same,outcome,[2],inactive
same,outcome,[3],inactive
same,outcome,[7],inactive
same,AC50,[14],55.2 µM (active)
CNCCCC12CCC(c3ccccc31)c1ccccc12,outcome,[1],inactive
same,outcome,[2],inactive
same,outcome,[3],inactive
same,outcome,[7],inactive
OC1OC[C@@H](O)[C@H](O)[C@H]1O (stereo partly drawn),outcome,[1],inactive
same,outcome,[5],inactive
same,outcome,[6],inactive
same,outcome,[17],inactive
same,outcome,[16],inactive
same,outcome,[15],inactive
same,outcome,[7],inactive
same,outcome,[14],inactive
same,outcome,[8],inactive
same,outcome,[9],inactive
same,outcome,[10],inactive
same,outcome,[11],inactive
same,outcome,[12],inactive
same,AC50,[13],5.39 µM (active)
same,outcome,[13],inactive
